Data reported in PubChem BioAssay AID1814 (Broad Institute, 2009).
The whole screen tested about 300,000 compounds, of which about 22,000 (7.3%) were called active. Roughly 2% stayed inconclusive and do not appear here. Many of the other results were omitted from the sample, so actives are more common in it than they were. Unmarked numbers belong to inactive results. Rule as the data show it: active = activity score below about -60%; inconclusive = mostly about -28% to -61%; inactive = positive scores.

Assay: Activators working through SNCA 5'UTR binding (MLPCN) (AID 1814)
Details: alpha-synuclein 5'UTR reporter, activators screen; active compounds read low; tested at 7.5 µM

Row | Structure (SMILES) | activity score
1 | COc1ccccc1-c1nnc(NC(=O)c2ccc3ncsc3c2)o1 | -132% (active)
2 | COc1ccccc1NC(=O)C1=C(C)Nc2nc3ccccc3n2C1c1cccs1 (stereo not given) | 106%
3 | CCNC(=O)N1CCCC(C(=O)c2ccc(-c3ccccc3)cc2)C1 (stereo not given) | -101% (active)
4 | CN(c1ccc2nc3ccccc3c(=O)n2n1)C1CCCCC1 | 119%
5 | CCOc1ccc(Nc2oc(Cc3ccccc3)nc2C#N)cc1 | -109% (active)
6 | CCCc1ccc(OCCNC(=O)c2ccco2)cc1 | -90.6% (active)
7 | CCN(CC)C(=O)C(=O)Nc1cccc(Br)c1 | -75.5% (active)
8 | Cn1c(=O)n(C)c2cc(C(=O)Nc3ccc(Br)cc3)ccc21 | -80.7% (active)
9 | CCS(=O)(=O)C1=NSC2=NC(=O)/C(=C\c3cc(C)n(-c4cccc(OC)c4)c3C)C(=N)N21 | -130% (active)
10 | Cc1ccsc1/C=C1\SC(N2CCOCC2)=NC1=O | -73% (active)
11 | CC(C)(C)c1ccc(C(=O)CSc2ncn[nH]2)cc1 | -158% (active)
12 | Cc1cc(N/C=C\C(=O)c2ccc(Cl)c(Cl)c2)no1 | -231% (active)
13 | Cc1c(C(=O)N2CCCc3ccccc32)oc2ccccc12 | -96.2% (active)
14 | Cc1ccc(NC(=O)c2sc3nc(N)c(C#N)cc3c2N)cc1 | -133% (active)
15 | COc1ccc(C(=O)Nc2nncs2)c(OC)c1 | -106% (active)
16 | CCOC(=O)c1cnc2[nH]c3ccccc3n2c1=O | -85.9% (active)
17 | c1ccc(-c2csc(N3CCc4ccccc4C3)n2)cc1 | -117% (active)
18 | O=C(NCCc1c[nH]c2ccccc12)c1cc2ccccc2oc1=O | -188% (active)
19 | COc1ccc(-c2onc3ccc(C(C)=O)cc23)cc1 | -120% (active)
20 | Cc1cc(C)c(C#N)c(SCC(=O)Nc2ccccc2)n1 | -212% (active)
21 | COc1c(O)cc2oc(-c3ccc(O)c(O)c3)cc(=O)c2c1O | -140% (active)
22 | COc1ccc(NC(=O)c2c(C)oc3c2CCCC3)cc1 | -64.6% (active)
23 | CCN1CCN(c2cc3nc(C)n(Cc4ccccc4)c(=O)c3cc2NC(=O)c2ccccc2F)CC1 | 65.1%
24 | Cc1ccc(NC(=O)Nc2cccnc2)cc1 | -97.5% (active)
25 | Cc1ccc(-c2csc(NC(=O)c3cccs3)n2)cc1 | -239% (active)
26 | Cc1cc(C(=O)N/N=C/c2ccc(N3CCOCC3)cc2)c(C)o1 | -87.1% (active)
27 | Oc1ccc2ccccc2c1N=Nc1nccs1 | 87.4%
28 | O=C(OCC(=O)c1cccs1)C1=COCCO1 | -103% (active)
29 | CCS(=O)(=O)n1nc(-c2ccc(OC)cc2)nc1SC | -98.6% (active)
30 | C=CCN(C(=O)Nc1ccc2c(c1)nc(C)n2C)c1ccccc1 | -71.4% (active)
